Compounds with a hit are over-represented: about 1.5% of the library has one in this group of screens.
JNK3 inh = JNK3 kinase activity inhibitors, primary screen, biochemical, human, purified enzyme; Mitogen-activated protein kinase 10 (Homo sapiens), P53779; inhibition, % at 8 µM; actives 0.61% (n = 60,000); AID 746, 2007; HTS; in the data active = inhibition above about 17%;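 note: 0% = DMSO and 100% = reference inhibitor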
ROCK2 blocker = inhibitors of human ROCK2 kinase, primary screen, biochemical, high-throughput, luminescence; actives 0.35% (n = 60,000); AID 604, 2007; Rho-associated protein kinase 2 (Homo sapiens), O75116; purified ROCK2, Kinase-Glo ATP depletion luminescence; inhibition, % at 6 µM;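 active = inhibition above the screen-wide mean inhibition plus 3 SD, cut at about 18% in these data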;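 note: plate controls were DMSO wells for no effect and Y-27632 control wells after no-enzyme background subtraction for full effect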
PLK1 kinase inh = human PLK1 kinase inhibitors, primary screen, biochemical, TR-FRET. Serine/threonine-protein kinase PLK1 (Homo sapiens), P53350. recombinant PLK1 kinase, TR-FRET peptide phosphorylation. inhibition, % at 10 µM. actives 0.53% (n = 97,000). AID 619, 2007;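 active = inhibition of 50% or more in the single-concentration screen; inactive = inhibition below 50%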;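 note: 0% = DMSO max control and 100% = H-89 dihydrochloride min control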
PLK1 PBD inh = Plk1 polo box domain binding inhibitors, primary screen, biochemical, fluorescence polarization. inhibition, %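 (tested at about 20 µM)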. AID 693, 2007. actives 0.13% (n = 97,000). Plk1 PBD phosphopeptide binding. Serine/threonine-protein kinase PLK1 (Homo sapiens), P53350; in the data active = inhibition above about 34%, passing the limit was not always enough
PKA inh = inhibitors of human PKA kinase activity, primary screen, biochemical, ATP-depletion luminescence, Kemptide substrate; actives 0.1% (n = 65,000); PKA Kemptide phosphorylation, Kinase-Glo ATP luminescence; inhibition, % at 6 µM; cAMP-dependent protein kinase catalytic subunit alpha (Homo sapiens), P17612; AID 524, 2006;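 active = inhibition above the screen-wide mean inhibition plus 3 SD, cut at about 21% in these data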
FAK inh = FAK kinase inhibitors, primary screen, biochemical; inhibition, %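 (tested at 7 µM)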; biochemical FAK kinase activity assay; actives 0.84% (n = 97,000); Focal adhesion kinase 1 (Homo sapiens), Q05397; AID 727, 2007; in the data active = inhibition above about 19%;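 note: 0% = DMSO and 100% = reference compound high control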
Target sequence (Q05397 whole entry, looked up): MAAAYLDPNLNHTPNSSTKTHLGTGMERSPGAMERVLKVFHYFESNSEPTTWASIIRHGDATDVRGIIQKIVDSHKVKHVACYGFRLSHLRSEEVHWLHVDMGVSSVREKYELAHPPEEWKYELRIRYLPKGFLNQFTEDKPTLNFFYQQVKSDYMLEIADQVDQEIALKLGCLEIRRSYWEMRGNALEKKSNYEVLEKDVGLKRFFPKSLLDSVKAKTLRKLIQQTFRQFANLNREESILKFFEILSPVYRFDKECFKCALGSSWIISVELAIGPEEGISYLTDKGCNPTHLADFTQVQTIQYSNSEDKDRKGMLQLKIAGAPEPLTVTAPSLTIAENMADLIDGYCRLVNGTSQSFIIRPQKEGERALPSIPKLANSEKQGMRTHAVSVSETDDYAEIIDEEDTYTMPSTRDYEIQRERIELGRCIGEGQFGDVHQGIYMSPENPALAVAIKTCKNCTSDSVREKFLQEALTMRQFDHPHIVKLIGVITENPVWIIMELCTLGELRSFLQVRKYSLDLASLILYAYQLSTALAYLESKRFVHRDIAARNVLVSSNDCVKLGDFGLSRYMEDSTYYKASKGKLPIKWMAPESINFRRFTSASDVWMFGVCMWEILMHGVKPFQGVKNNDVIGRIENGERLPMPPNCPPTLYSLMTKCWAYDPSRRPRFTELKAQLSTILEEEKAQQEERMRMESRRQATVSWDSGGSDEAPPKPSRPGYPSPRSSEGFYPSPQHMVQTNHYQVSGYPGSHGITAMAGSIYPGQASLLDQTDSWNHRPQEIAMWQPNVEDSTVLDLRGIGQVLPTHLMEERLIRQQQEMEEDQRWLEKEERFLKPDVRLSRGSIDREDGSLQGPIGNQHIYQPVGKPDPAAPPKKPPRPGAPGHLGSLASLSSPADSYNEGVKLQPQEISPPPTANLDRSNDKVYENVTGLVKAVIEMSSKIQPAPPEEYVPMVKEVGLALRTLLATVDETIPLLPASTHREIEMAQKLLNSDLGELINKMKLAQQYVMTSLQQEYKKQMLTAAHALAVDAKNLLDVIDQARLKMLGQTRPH
Active calls of the source: *; x = not tested or not shown.

SMILES	JNK3 inh	ROCK2 blocker	PLK1 kinase inh	PLK1 PBD inh	PKA inh	FAK inh
CC(=O)c1cc(C#N)c(SCc2ccncc2)nc1C	-18	28*	x	x	2	x
Cc1ccc2cc(C)c3nnc(SCC(=O)Nc4nc5c(s4)CCCC5)n3c2c1	x	x	-3	-4	x	2
Cc1cccc(NS(=O)(=O)c2cc(C(=O)NCCC3=CCCCC3)ccc2Cl)c1	x	x	-11	-29	x	-2
O=C(COc1ccc(F)cc1)Nc1nnc(-c2ccncc2)s1	x	x	42	-12	x	0
O=C(Cc1cccs1)Nc1nnc(Cc2ccccc2)s1	x	x	-21	-8	x	29*
O=C(Nc1nnc(-c2ccc(Cl)s2)o1)C1CCCCC1	5	6	-4	18	9	1
O=c1cc(N2CCOCC2)[nH]c(=O)n1Cc1ccc(F)cc1	4	8	69*	-17	7	0
CCCNS(=O)(=O)c1cccc(C(=O)NC2CCCc3ccccc32)c1 (stereo not given)	x	x	-16	-6	x	1
COc1ccccc1S(=O)Cc1ccc(C(=O)NCCc2ccc(Cl)cc2)o1 (stereo not given)	3	1	60*	-21	-6	5
CCC(C)(C)n1nnnc1CN1CCc2ccccc21	x	x	4	8	x	-2
CC(=O)n1cc(-c2ccncc2)c2ccccc21	-5	61*	x	x	26*	x
CC1=C(C(=O)OC2CCCCCCC2)C(c2ccc(O)cc2)NC(=O)N1 (stereo not given)	22*	-2	-7	2	0	0
COc1ccc2nc(NC(=O)Cc3ccc(OC)c(S(=O)(=O)N4CCOCC4)c3)sc2c1	29*	8	-4	19	14	9
COc1ccc(Nc2nc(Nc3ccc(OC)cc3)nc(SC3=NCCS3)n2)cc1	x	x	-2	-11	x	1
Cn1c(=O)c2ncn(CC(=O)Nc3cccc(-c4nc5ccccc5s4)c3)c2n(C)c1=O	x	x	0	-4	x	10
O=C(c1ccc(CS(=O)(=O)c2ccc(Br)cc2)o1)N1CCCC1	4	5	69*	-2	-1	7
O=C(NCCO)c1ccc2nc(-c3ccco3)c(-c3ccco3)nc2c1	x	x	35	16	x	7
Clc1cccc(Nc2c3c(nc4ncnn24)CCC3)c1	4	6	54*	-11	8	1
COc1ccc(OC)c(-n2c(SCC(N)=O)nnc2-c2c[nH]c3ccccc23)c1	-6	0	70*	20	-7	4
O=C(c1ccccc1)c1ccc2nc[nH]c2c1	2	33*	48	-25	14	4
CCn1c(SCc2cccnc2)nnc1-c1c[nH]c2ccccc12	-2	-1	67*	-12	-3	-2
CCOc1ccc(-n2cc(C(=O)NC(C)C)c3cc(OC)c(OC)cc3c2=O)cc1	x	x	54*	0	x	8
CCC1CCC(NC2CCCCNC2=O)CC1 (stereo not given)	0	6	-3	-13	11	-2
COc1ccc(OC)c(-n2c(SCC(=O)Nc3cc(C)on3)nnc2-c2c[nH]c3ccccc23)c1	2	-2	68*	-5	6	0
Cn1nnnc1SCc1ccc(C(=O)Nc2nccs2)cc1	20*	-12	0	13	1	6
SMILES	JNK3 inh	ROCK2 blocker	PLK1 kinase inh	PLK1 PBD inh	PKA inh	FAK inh
COc1cc(CC(=O)Nc2ncc(C)s2)cc(OC)c1OC	42*	3	-4	-4	2	2
CCOC(=O)C1C(=O)Oc2ccc3ccccc3c2C1C1CCOC1=O (stereo not given)	-4	2	63*	11	1	1
CC(C)OCCCn1c(=NC(=O)c2ccncc2)c(C#N)cc2c(=O)n3ccccc3nc21	0	7	-14	10	11	7
CC1=NC(C(F)(F)F)(C(F)(F)F)C2=C(CC(C)(C)CC2=O)N1Cc1ccco1	2	7	-7	-30	9	1
CC(=O)c1ccc(OCC(O)CN2CCN(Cc3ccccc3)CC2)cc1 (stereo not given)	4	-2	65*	0	5	0
CCCCCCCc1nc2c(=O)[nH]c3ccccc3c2o1	x	x	-23	-16	x	3
O=C(CCSc1ccccc1)Nc1nc2c(s1)COc1ccccc1-2	x	x	-17	-13	x	2
CCn1nnc(NC(=O)c2cccc(-c3cc4ccccc4oc3=O)c2)n1	13	2	-13	8	4	-1
O=C(Nc1cccc(NC(=O)c2nccc3ccccc23)c1)c1ccco1	3	3	x	x	6	x
c1csc(-c2cnc3ccccc3n2)c1	25*	3	x	x	1	x
O=C(CSc1ncccc1-c1nc2ccccc2[nH]1)N1CCN(c2ccccc2F)CC1	28*	0	-13	-1	10	0
O=C(c1ccco1)N1CCN(c2nnc(-c3ccccc3)c3ccccc23)CC1	x	x	-4	8	x	-1
COc1ccccc1OCC(=O)N/N=C1/SCC(=O)N1Cc1ccccc1	x	x	-17	-4	x	-1
O=C(O)c1ccc(NC(=O)C2CC=CCC2C(=O)O)cc1 (stereo not given)	1	6	-9	5	6	0
NCCCC(=O)N1c2ccccc2Sc2ccccc21	-1	4	66*	6	6	0
COc1ccc(NC(=O)c2cnc3ccccn3c2=O)c(OC)c1	2	7	x	x	3	x
CCCCCOC(=O)Cn1c(=O)oc2ccccc21	3	3	x	x	4	x
COC(=O)CSc1nnc(CNC(=O)c2ccco2)n1-c1ccc(F)cc1	-6	0	-9	19	-4	-2
CC1CCCCN1Cc1nc2c(c(=O)n(C)c(=O)n2C)n1Cc1cccc2ccccc12 (stereo not given)	1	2	x	x	2	x
Cc1sc2nc(CN(Cc3cccs3)C(=O)NC3CCCCC3)[nH]c(=O)c2c1C	-8	4	57*	30	12	-1
NC(=O)CSc1nc2cc3c(cc2c(=O)n1CCCC(=O)NCc1ccc2c(c1)OCO2)OCO3	x	x	-8	12	x	-6
CN1C(=O)COc2ccc(C(=O)c3oc4ccccc4c3-c3cnc4c(c3)COc3ccccc3-4)cc21	x	x	-16	-17	x	0
NC(=O)c1sc2cc(C(F)(F)F)cnc2c1-c1cccs1	x	x	57*	7	x	1
